# Measured values as given in PubChem BioAssay (Tox21).
# Values joined by “and” are separate entries in the source; they are usually repeats but may differ in a detail not shown here. Equal entries are not always repeated. Records with an inconclusive call do not appear. Entries that show only a call come without a potency. Active and inactive are the calls of the source. Calls come from the whole dose curve; as a rule, active = well fitted activation curve with a large enough effect in the signal ratio in the repeat runs, with a control signal flat (not every such curve was filed as active); inconclusive = weak or mixed curves; inactive = flat fitted curve, though single readings scatter; the % refers to the signal ratio.
# Assay: qHTS assay for small molecule activators of the heat shock response signaling pathway (AID 743210)
# Settings: HeLa HSE-bla reporter, beta-lactamase ratio, 5 h; series mostly up to 62.6 µM
# Text: U.S. Tox21 Program National Center for Advancing Translational Sciences [NCATS] NIH Chemical Genomics Center [NCGC] U.S. Environmental Protection Agency [EPA] National Institutes of Environmental Health Sciences [NIEHS] National Toxicology Program [NTP] U.S. Food and Drug Administration [FDA] Tox21 Assay Overview: Various chemicals, environmental and physiological stress conditions may lead to the activation of heat shock response/ unfolded protein response (HSR/UPR). There are three heat shock transcription factors (HSFs) (HSF-1, -2, and -4) mediating transcriptional regulation of the human HSR. To identify the compounds that activate HSR signaling, HSE-bla HeLa cell line (Invitrogen, Carlsbad, CA, USA) containing a beta-lactamase reporter gene under the control of the heat shock response elements was used to screen the Tox21 10K compound library.
# Tox21 Assay Protocol Summary: The CellSensor HSE-bla HeLa cells (Invitrogen, Carlsbad, CA, USA) were dispensed at 1500 cells/6uL/well into 1536-well black wall/clear bottom plates using a Multidrop combi (Thermo Fisher Scientific, Waltham, MA) dispenser. After the assay plates were incubated at 37 C and 5% CO2 overnight, 23 nL of compounds dissolved in DMSO, positive controls or DMSO only was transferred to the assay plate by a Pintool station (Kalypsys, San Diego, CA). The plates were incubated at 37 C for 5 h. After 1 uL of LiveBLAzerTM B/G FRET substrate was added using a Flying Reagent Dispenser (Beckman Coulter, Indianapolis, IN, USA), the plates were incubated at room temperature for 2.5 h, and fluorescence intensity was measured by an Envision plate reader (PerkinElmer, Shelton, CT).
# Potency is the fitted concentration of half-maximal effect.
row,Compound,Potency
1,CCOC(=S)S,2.24 µM (active)
2,NNC(=S)NN,1.79 µM (active) and 4.36 µM (active)
3,CC1(C)C(C=C(Cl)Cl)C1C(=O)OC(C#N)c1cccc(Oc2ccccc2)c1 (stereo not given),inactive
4,O=[N+]([O-])c1ccc(O)c([N+](=O)[O-])c1,inactive
5,COP(=S)(OC)Oc1ccc([N+](=O)[O-])cc1,inactive
6,c1ccc(-c2cccc(-c3ccccc3)c2)cc1,inactive
7,CCC(C)c1cc([N+](=O)[O-])cc([N+](=O)[O-])c1O (stereo not given),inactive
8,NCc1cccnc1,inactive
9,O=C(O)CC[N+](=O)[O-],inactive
10,CN(C)c1ccc(C(=O)c2ccc(N(C)C)cc2)cc1,inactive
11,Nc1ccc(Cl)c(Cl)c1,inactive
12,CCN(CC)C(=O)SCc1ccc(Cl)cc1,inactive
13,C=C(C)C(=O)OCC1CO1 (stereo not given),inactive
14,Nc1cccnc1,inactive
15,Cc1cccc(N)c1N,inactive
16,ClC1C(Cl)C(Cl)C(Cl)C(Cl)C1Cl (stereo not given),inactive
17,COP(=O)(OC)OC,inactive
18,CCCCOCCOP(=O)(OCCOCCCC)OCCOCCCC,inactive
19,C1=Cc2cccc3cccc1c23,inactive
20,N[C@@H](Cc1ccc(N(CCCl)CCCl)cc1)C(=O)O,inactive

row,Compound,Potency
1,C[C@]12CCC(=O)C[C@@H]1CC[C@@H]1[C@@H]2CC[C@]2(C)[C@@H](O)CC[C@@H]12,inactive
2,N#Cc1cc(Br)c(O)c(Br)c1,inactive
3,CC(C)(OOC(C)(C)c1ccccc1)c1ccccc1,inactive
4,CCCCCc1cc(O)cc(O)c1,inactive
5,c1ccc(N=Nc2ccccc2)cc1,inactive
6,CN(C)C(=O)Nc1ccc(Cl)cc1,inactive
7,C=CCc1ccc2c(c1)OCO2,inactive
8,Cc1ccc(OP(=O)(Oc2ccc(C)cc2)Oc2ccc(C)cc2)cc1,inactive
9,C#C[C@]1(O)CC[C@H]2[C@@H]3CCC4=CC(=O)CC[C@]4(C)[C@H]3CC[C@@]21C,inactive
10,CC(C)C(=O)OCC(C)(C)C(OC(=O)C(C)C)C(C)C (stereo not given),inactive
11,Nn1cnnc1,inactive
12,C=CCc1ccc(OC)cc1,inactive
13,S=C1NCCN1,inactive
14,CC(C)N(C(=O)SCC(Cl)=C(Cl)Cl)C(C)C,inactive
15,CCN(CC)C(=O)/C(Cl)=C(\C)OP(=O)(OC)OC,inactive
16,CCN(CC)N=O,inactive
17,COc1ccc(C=O)cc1,inactive
18,CNC(=O)N(C)c1nnc(C(C)(C)C)s1,inactive
19,CC(C)c1ccc(CO)cc1,inactive
20,CCC(=O)O[C@H]1CC[C@H]2[C@@H]3CCC4=CC(=O)CC[C@]4(C)[C@H]3CC[C@]12C,inactive
